This note sets out measurements from PubChem BioAssay (Tox21).

Assay [1] deals with Thyrotropin-releasing hormone receptor (Homo sapiens) (UniProt P34981). In words: qHTS assay to identify small molecule agonists of the thyrotropin-releasing hormone receptor (TRHR) signaling pathway (AID 1346891; calls by dose curve; further: series mostly up to about 58 µM). The essentials: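 Intracellular calcium rise, read as fluorescence every second for 3 min, served as the agonist signal in dye-loaded HEK293 cells expressing TRHR; each compound ran at 15 concentrations in triplicate.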
Sequence of Thyrotropin-releasing hormone receptor (Homo sapiens) (P34981 whole entry, looked up): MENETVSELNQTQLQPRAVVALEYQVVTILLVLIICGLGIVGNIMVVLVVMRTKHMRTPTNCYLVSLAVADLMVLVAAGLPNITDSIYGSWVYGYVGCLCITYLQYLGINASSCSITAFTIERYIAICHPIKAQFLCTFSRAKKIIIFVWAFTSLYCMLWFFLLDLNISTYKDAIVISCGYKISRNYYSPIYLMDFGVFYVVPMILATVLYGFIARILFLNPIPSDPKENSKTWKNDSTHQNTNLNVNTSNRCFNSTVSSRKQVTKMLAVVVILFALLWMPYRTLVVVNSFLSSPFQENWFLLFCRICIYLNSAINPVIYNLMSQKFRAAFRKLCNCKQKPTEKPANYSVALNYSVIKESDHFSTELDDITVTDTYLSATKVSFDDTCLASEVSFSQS
Background: In qHTS, concentration-response curves come from the screen itself.

A short description of assay [2]: Human pregnane X receptor (PXR) small molecule agonists, qHTS cell viability counter screen (AID 1346977). Further: nearly all actives have a fitted effect of over 50% in size. The essentials: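 PXR-Luc HepG2, 2,000 cells/well, 5% charcoal-stripped FBS; 5hr settle; cpd 24hr, 37C/5% CO2; CellTiter-Fluor at 23hr, read 1hr later (fluorescence).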
Assay [3] is described as follows: Caspase-3/7 induction in HepG2 cells by small molecules, qHTS assay (AID 1346978). Further: nearly all actives have a fitted effect of over 15% in size. Further: potency means the concentration at half of the fitted maximal effect. In a few lines: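 Caspase-3/7 induction was measured by Caspase-Glo 3/7 luminescence (30 min, room temperature) after a 17 hr compound exposure of wild-type HepG2 cells seeded at 2,000 per well and pre-incubated 5 hr.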
Assay [4] can be described thus: Caspase-3/7 induction in CHO-K1 cells by small molecules, qHTS cell viability counter screen (AID 1346979). Further: nearly all actives have a fitted effect of over 35% in size. Further: potency means the concentration at half of the fitted maximal effect. In a few lines:
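Cells (CHO-K1, wild type) are plated at 1,500 per well and incubated 5hr. Test compounds in DMSO are then pinned in, followed by 16hr at 37C and 5% CO2. Viability is read by CellTiter-Fluor fluorescence after 1hr.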

Assay [5] is described as follows: Caspase-3/7 induction in CHO-K1 cells by small molecules, qHTS assay (AID 1346980). Further: nearly all actives have a fitted effect of over 15% in size. In a few lines: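 Luminescent Caspase-Glo 3/7 read (30min, room temperature) quantified apoptosis induction. Cells were wild-type CHO-K1, treated with compound for 17hr at 37 C and 5% CO2.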
Assay [6] in a line: Caspase-3/7 induction in HepG2 cells by small molecules, qHTS cell viability counter screen (AID 1346981). Further: nearly all actives have a fitted effect of over 30% in size. Further: potency means the concentration at half of the fitted maximal effect. In a few lines: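 In this quantitative HTS counter screen, compounds delivered in DMSO were left on unmodified HepG2 cells for 16 hr at 37 C. Viability was then determined fluorometrically with CellTiter-Fluor, in parallel with caspase-3/7 induction in the same wells.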

Assay [7] deals with Nuclear receptor subfamily 1 group I member 2 (Homo sapiens) (UniProt O75469). In words: Human pregnane X receptor (PXR) small molecule agonists, qHTS assay (AID 1346982). Further: nearly all actives have a fitted effect of over 35% in size. Further: potency means the concentration at half of the fitted maximal effect. The essentials:
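Reporter HepG2 cells expressing PXR-Luc are cultured in charcoal-stripped FBS (5%), treated with compounds for 24 hr at 37 C, and assayed by ONE-Glo luminescence after 30 min at room temperature.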

The target of assay [8] is Cytochrome P450 2D6 (Homo sapiens) (UniProt P10635). In words: Cytochrome P450 Family 2 Subfamily D Member 6 (CYP2D6) small molecule antagonists: luciferase reporter qHTS assay (AID 1671196). Further: nearly all actives have a fitted effect of over 50% in size. Further: potency means the concentration at half of the fitted maximal effect. In a few lines:
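Test chemicals meet CYP2D6 plus proluciferin substrate (10 min, RT); NADPH regenerating solution then drives turnover for 1 h. Detection reagent halts the reaction; luminescence measured after 20 min.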
A general note: Reporter assays use an easily measured gene product as a stand-in for the process of interest.

The target of assay [9] is Cytochrome P450 2C19 (Homo sapiens) (UniProt P33261). In words: Cytochrome P450 Family 2 Subfamily C Member 19 (CYP2C19) small molecule antagonists: luciferase reporter qHTS assay (AID 1671197). Further: nearly all actives have a fitted effect of over 65% in size. Further: potency means the concentration at half of the fitted maximal effect. In a few lines: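 Compounds were tested on CYP2C19 activity via proluciferin conversion to luciferin. The 37C, 1 h reaction followed NADPH addition; detection reagent stopped it.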
Sequence of Cytochrome P450 2C19 (Homo sapiens) (P33261 whole entry, looked up): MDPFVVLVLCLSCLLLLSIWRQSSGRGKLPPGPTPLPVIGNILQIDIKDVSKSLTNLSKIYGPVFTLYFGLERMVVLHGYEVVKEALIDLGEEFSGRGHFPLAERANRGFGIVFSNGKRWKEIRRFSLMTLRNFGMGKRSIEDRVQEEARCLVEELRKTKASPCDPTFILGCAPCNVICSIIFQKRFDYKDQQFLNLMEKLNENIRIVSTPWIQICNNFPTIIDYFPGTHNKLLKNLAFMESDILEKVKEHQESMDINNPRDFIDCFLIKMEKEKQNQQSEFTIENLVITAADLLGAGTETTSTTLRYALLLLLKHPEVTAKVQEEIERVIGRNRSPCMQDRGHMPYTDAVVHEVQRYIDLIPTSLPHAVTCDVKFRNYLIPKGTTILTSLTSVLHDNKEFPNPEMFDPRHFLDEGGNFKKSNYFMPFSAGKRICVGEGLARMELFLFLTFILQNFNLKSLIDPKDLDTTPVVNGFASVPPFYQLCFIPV

For assay [10], the target named is Cytochrome P450 2C9 (Homo sapiens) (UniProt P11712). In words: Cytochrome P450 Family 2 Subfamily C Member 9 (CYP2C9) small molecule antagonists: luciferase reporter qHTS assay (AID 1671198). Further: nearly all actives have a fitted effect of over 50% in size. Further: potency means the concentration at half of the fitted maximal effect. The essentials: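 Enzyme-substrate mix preincubated with compound 10 min at room temperature; reaction started with NADPH regeneration solution, 1 h 37C. Luminescent luciferin product read after 20 min detection reagent.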
Sequence of Cytochrome P450 2C9 (Homo sapiens) (P11712 whole entry, looked up): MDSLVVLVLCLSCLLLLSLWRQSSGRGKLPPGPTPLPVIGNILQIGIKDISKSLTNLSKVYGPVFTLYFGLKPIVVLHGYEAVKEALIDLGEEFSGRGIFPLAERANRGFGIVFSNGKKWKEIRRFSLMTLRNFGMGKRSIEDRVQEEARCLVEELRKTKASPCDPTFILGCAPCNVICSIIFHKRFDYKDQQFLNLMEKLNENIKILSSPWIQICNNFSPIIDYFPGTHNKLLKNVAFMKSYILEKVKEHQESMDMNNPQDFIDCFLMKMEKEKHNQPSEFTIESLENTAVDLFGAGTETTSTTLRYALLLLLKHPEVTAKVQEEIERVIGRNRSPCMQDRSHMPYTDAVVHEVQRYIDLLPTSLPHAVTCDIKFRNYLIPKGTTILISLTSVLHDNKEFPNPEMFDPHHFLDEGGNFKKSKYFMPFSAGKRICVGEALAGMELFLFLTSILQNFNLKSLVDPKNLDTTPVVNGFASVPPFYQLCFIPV

The target in assay [11] is Cytochrome P450 1A2 (Homo sapiens) (UniProt P05177). In words: Cytochrome P450 Family 1 Subfamily A Member 2 (CYP1A2) small molecule antagonists: luciferase reporter qHTS assay (AID 1671199). Further: series mostly up to about 120 µM; nearly all actives have a fitted effect of over 50% in size. The essentials:
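Steps: enzyme-substrate mix dispensed; test compounds and furafylline control pinned in; 10 min room temperature; NADPH regeneration solution added, 1 h; reaction stopped with luciferin detection reagent; luminescence read after 20 min.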

The target in assay [12] is Voltage-gated inwardly rectifying potassium channel KCNH2 (Homo sapiens) (UniProt Q12809). In words: Human Ether-a-go-go-Related Gene (hERG) channel small molecule antagonists: fluorescence cell-based qHTS assay (AID 1671200). In a few lines: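 Channel function was assessed by thallium flux. Cells seeded the previous day and kept at 37 C took up FluxOR II dye over 1 h in the dark at room temperature, then sat another 10 min before stimulation.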
Sequence of Voltage-gated inwardly rectifying potassium channel KCNH2 (Homo sapiens) (Q12809 whole entry, looked up): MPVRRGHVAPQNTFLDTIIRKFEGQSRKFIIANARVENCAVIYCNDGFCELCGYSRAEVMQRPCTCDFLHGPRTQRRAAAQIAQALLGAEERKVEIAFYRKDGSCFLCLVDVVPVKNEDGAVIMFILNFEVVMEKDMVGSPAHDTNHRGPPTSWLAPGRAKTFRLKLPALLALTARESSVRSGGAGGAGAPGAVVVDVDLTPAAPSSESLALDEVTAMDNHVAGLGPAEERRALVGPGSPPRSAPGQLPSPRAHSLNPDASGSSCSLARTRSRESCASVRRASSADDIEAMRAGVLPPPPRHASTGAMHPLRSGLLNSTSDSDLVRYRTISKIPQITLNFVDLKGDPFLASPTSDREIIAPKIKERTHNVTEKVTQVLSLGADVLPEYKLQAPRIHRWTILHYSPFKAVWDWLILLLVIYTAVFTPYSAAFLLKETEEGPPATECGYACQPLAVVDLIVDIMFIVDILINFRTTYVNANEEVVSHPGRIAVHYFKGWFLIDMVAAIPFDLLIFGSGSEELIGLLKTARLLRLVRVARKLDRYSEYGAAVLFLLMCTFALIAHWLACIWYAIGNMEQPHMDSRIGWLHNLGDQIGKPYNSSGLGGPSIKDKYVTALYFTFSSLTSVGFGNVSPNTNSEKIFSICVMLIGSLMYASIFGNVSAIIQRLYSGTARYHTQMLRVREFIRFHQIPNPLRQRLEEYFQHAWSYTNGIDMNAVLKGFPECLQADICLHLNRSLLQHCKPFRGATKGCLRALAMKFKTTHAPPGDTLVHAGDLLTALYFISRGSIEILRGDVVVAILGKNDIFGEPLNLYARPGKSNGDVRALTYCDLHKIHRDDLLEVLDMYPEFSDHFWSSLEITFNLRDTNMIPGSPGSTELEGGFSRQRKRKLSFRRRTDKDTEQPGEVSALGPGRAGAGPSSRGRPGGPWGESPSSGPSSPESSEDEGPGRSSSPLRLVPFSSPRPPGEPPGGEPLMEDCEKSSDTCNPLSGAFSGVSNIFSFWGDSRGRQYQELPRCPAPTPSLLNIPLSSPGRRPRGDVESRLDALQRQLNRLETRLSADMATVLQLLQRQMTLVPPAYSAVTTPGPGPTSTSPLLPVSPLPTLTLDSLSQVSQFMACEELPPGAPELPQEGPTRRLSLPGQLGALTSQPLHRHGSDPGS
A general note: hERG is a cardiac potassium channel; its block is linked to QT prolongation.

In assay [13] the target is Cytochrome P450 3A4 (Homo sapiens) (UniProt P08684). In words: Cytochrome P450 Family 3 Subfamily A Member 4 (CYP3A4) small molecule antagonists: luciferase reporter qHTS assay (AID 1671201). The essentials: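 Compounds in DMSO were pin-transferred onto CYP3A4 enzyme-substrate mix and held 10 min at room temperature. NADPH regenerating solution started the reaction for 1 h; luciferin detection reagent stopped it, and luminescence was read after 20 min.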
Sequence of Cytochrome P450 3A4 (Homo sapiens) (P08684 whole entry, looked up): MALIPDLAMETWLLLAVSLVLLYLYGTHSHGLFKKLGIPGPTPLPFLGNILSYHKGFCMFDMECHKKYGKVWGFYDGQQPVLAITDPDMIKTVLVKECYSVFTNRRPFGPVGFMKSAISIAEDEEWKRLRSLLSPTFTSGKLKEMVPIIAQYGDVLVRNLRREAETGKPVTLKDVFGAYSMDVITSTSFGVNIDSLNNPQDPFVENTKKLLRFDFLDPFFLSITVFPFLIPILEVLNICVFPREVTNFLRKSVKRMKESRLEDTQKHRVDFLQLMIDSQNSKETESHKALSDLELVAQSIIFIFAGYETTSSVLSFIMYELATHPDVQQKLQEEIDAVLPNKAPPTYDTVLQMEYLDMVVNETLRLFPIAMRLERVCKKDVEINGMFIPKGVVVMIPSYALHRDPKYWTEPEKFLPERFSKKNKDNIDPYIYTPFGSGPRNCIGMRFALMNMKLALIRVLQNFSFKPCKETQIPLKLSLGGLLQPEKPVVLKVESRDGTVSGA

The target in assay [14] is Nuclear receptor subfamily 1 group I member 2 (Rattus norvegicus) (UniProt Q9R1A7). In words: Rat pregnane X receptor (rPXR) activation by small molecules, qHTS assay (AID 1346983). Further: potency means the concentration at half of the fitted maximal effect; nearly all actives have a fitted effect of over 20% in size. Particulars: rPXR luciferase reporter cells, One-Glo luminescence, 24 h; max activation: stronger effect = higher value. In a few lines: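 Luminescent readout (One-Glo luciferase, 30 min room temperature) followed 24 hr compound treatment at 37 C of rPXR cells plated 2,000 per well and preincubated 5hr; qHTS format with compounds delivered in DMSO.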
Sequence of Nuclear receptor subfamily 1 group I member 2 (Rattus norvegicus) (Q9R1A7 whole entry, looked up): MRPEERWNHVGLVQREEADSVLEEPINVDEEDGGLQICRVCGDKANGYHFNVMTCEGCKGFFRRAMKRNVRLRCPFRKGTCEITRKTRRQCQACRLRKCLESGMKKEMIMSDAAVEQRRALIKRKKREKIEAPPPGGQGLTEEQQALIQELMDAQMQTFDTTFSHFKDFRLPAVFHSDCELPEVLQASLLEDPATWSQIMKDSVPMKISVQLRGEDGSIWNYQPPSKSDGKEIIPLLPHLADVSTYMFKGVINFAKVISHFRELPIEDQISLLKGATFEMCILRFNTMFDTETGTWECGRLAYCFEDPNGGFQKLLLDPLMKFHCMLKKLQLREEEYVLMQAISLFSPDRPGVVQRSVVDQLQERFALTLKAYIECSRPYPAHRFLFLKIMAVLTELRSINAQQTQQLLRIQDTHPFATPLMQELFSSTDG

In assay [15] the target is Nuclear receptor subfamily 1 group I member 2 (Homo sapiens) (UniProt O75469). In words: CYP3A4 induction through human pregnane X receptor (PXR) by small molecules, qHTS assay (AID 1346984). Further: nearly all actives have a fitted effect of over 40% in size. The essentials:
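Induction measured in HepG2-based DPX-2 cells co-expressing human PXR and a CYP3A4 promoter-driven luciferase. After a 24-hour compound exposure, cells received CYP3A4 luciferin substrate at 3uM final for 3 hours, and light output was then recorded.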

“And” between values parts separate entries of the source, which are not always exact repeats. Equal entries are not always repeated. Inconclusive results are not listed. The source holds several records for some structures; these can differ, active in one and inactive in another. The source made the active and inactive calls. Unless noted, the call rests on the fitted dose curve; in most records, active means well fitted curve in the direction sought with a large enough effect in the repeat runs; inconclusive means weak or mixed curves; inactive means no such curve, though single readings can be large; an effect the other way counts as inactive or inconclusive.

Sequence of Cytochrome P450 1A2 (Homo sapiens) (P05177 whole entry, looked up): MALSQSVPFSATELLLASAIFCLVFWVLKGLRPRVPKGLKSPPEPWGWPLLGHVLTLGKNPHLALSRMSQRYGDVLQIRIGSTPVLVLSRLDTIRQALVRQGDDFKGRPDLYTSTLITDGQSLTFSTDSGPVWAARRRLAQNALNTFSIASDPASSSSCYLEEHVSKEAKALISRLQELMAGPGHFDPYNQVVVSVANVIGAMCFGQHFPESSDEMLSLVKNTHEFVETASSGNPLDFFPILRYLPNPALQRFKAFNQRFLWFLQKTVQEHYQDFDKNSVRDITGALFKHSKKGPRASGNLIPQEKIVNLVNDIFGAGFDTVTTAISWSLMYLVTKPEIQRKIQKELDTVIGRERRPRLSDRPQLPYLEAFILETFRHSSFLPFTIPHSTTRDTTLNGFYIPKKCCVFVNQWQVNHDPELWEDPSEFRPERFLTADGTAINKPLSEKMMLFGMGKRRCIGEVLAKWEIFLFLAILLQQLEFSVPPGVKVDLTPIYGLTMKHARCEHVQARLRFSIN
Sequence of Nuclear receptor subfamily 1 group I member 2 (Homo sapiens) (O75469 whole entry, looked up): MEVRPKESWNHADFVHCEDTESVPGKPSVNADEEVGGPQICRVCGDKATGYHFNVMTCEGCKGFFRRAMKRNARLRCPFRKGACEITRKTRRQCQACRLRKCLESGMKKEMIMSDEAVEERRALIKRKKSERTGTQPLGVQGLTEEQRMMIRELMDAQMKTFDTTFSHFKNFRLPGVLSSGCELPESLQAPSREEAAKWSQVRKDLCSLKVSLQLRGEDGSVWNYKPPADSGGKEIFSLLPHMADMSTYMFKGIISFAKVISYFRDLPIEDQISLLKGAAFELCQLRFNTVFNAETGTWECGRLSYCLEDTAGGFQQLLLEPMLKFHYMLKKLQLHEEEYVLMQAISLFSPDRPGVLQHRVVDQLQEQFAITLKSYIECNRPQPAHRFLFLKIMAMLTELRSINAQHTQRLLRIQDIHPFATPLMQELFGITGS
Sequence of Cytochrome P450 2D6 (Homo sapiens) (P10635 whole entry, looked up): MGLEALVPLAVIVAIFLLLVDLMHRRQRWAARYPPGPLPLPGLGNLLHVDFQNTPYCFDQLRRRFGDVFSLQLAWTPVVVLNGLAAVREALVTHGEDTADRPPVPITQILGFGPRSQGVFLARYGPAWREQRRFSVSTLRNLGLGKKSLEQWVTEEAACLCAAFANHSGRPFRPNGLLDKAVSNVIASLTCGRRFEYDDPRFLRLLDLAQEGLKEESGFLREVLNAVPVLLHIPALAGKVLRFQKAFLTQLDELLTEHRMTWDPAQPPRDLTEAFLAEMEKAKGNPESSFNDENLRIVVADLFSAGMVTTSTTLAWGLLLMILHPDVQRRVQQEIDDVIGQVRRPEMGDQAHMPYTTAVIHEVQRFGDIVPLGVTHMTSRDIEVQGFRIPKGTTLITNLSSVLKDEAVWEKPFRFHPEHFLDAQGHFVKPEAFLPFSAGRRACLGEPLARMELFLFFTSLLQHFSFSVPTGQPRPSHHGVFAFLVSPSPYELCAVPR

Regarding `C=C(C)C(=O)OCCCCCCCCCCCC`, the Potency result in assay [1], in assay [2], in assay [3], in [4], in assay [5] and in [6] was “inactive” throughout. Besides, the Potency entry in assay [7], in assay [8], in [9], in assay [10], in assay [11] and in assay [12] was “inactive” in each case. Besides, the Potency entry in assay [13] was “inactive”.

Regarding `NS(=O)(=O)c1cc2c(cc1Cl)NC=NS2(=O)=O`, the Potency result in assay [1], in assay [2], in [3], in [4], in assay [5] and in [6] was “inactive” throughout. The Potency entry in assay [12] is “inactive”.

Regarding `CCCCCCCCC`, the Potency result in assay [1], in assay [3], in assay [4], in assay [5], in [6] and in assay [7] was “inactive” each time. The Potency entry in assay [8], in assay [9], in assay [10], in assay [11], in [12] and in assay [13] was “inactive” in each case.

Consider `CCOC(=O)/C=C\C(=O)OCC`, for which the Potency result in assay [1], in assay [3], in [4], in assay [5], in assay [6] and in assay [7] was “inactive” in each case. Further, the Potency entry in [8], in assay [10], in assay [12] and in assay [13] was “inactive” in each case. In assay [9], the Potency was 72.3 µM (active) and inactive.

Consider `Cc1ccc(C)c(C)c1`, for which the Potency result in assay [1], in assay [3], in assay [4], in [5], in [6] and in assay [7] was “inactive” in each case. For the same molecule, the Potency result in assay [8], in [9], in assay [10], in [12] and in assay [13] was “inactive” in each case.

Take `CC#C[C@]1(O)CC[C@H]2[C@@H]3CCC4=CC(=O)CCC4=C3[C@@H](c3ccc(N(C)C)cc3)C[C@@]21C`: the Potency result in assay [1], in [3], in [5] and in assay [11] was “inactive” throughout. In addition, the Potency in assay [4] is 30.6 µM (active); in [6], 30.6 µM (active); in [7], 48.6 µM (active) and 23.7 µM (active); in assay [14], 10 µM (active); in assay [8], 63.3 µM (active) and 38.9 µM (active); in assay [9] it was 20 µM (active). In addition, the Potency in assay [10] is 2.24 µM (active) and 2.75 µM (active). Moreover, in assay [15], the call was inactive.

In the case of `CCCCCCC(C)(C)S`, the Potency entry in assay [1], in assay [3], in assay [4], in assay [5], in assay [6] and in assay [8] was “inactive” each time. In addition, the Potency result in assay [12] and in assay [13] was “inactive” in each case. The Potency in [7] was 30.9 µM (active) and inactive; in [9] it was 22.6 µM (active) and inactive; in assay [10], 32 µM (active) and inactive.

On to `Clc1ccc(Cl)c(Cl)c1Cl`, for which the Potency result in assay [1], in assay [2], in assay [3], in assay [4], in assay [5] and in assay [6] was “inactive” in each case. Moreover, the Potency result in [7], in assay [8], in [10], in assay [12] and in assay [13] was “inactive” in each case. In addition, in assay [9], the Potency is 49.7 µM (active).

As to `CC(C)n1c(/C=C/[C@@H](O)C[C@@H](O)CC(=O)O)c(-c2ccc(F)cc2)c2ccccc21`, the Potency result in assay [1], in assay [2], in assay [4], in assay [5], in [6] and in assay [8] was “inactive” in each case. The Potency result in assay [9], in [12] and in assay [13] was “inactive” each time. Besides, the Potency was 12.2 µM (active) in assay [3] and 12.6 µM (active) in assay [14].
